From PubChem BioAssay (NCI)
The panel holds about 83,000 compounds, 20% with a hit somewhere; the sample as a whole holds those more often.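 Method: cells in 96-well plates; compound added at one concentration; 48 h incubation; percent growth measured; values under 10 scored active.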 Unmarked numbers belong to inactive results. Activity calls are given as the source filed them.

Each compound was assayed on OVCAR-4 ovarian (assay: NCI-60 one-dose screen, 48 h (100 = growth as untreated, 0 = no growth, -100 = all killed)). Conditions: 10 µM unless noted.

**Q.** With O=c1[nH]c2ccc(Cl)cc2cc1CSc1ccccc1Nc1nccc(-c2ccc(Cl)cc2)n1 as the compound, how does the growth read?
**A.** Its growth is 89%.

**Q.** For CC(C)(C)OC(=O)N1C(=O)c2c(c3c4ccccc4[nH]c3c3ccc4ccccc4c23)C1=O, which growth is on record?
**A.** The growth was 77.4%.

**Q.** How did the growth turn out when CNC(=O)c1cc(-c2ccc(NC(=O)Nc3ccc(N4CCN(C)CC4)c(C(F)(F)F)c3)cc2)nc2cccnc12 was run?
**A.** The growth was -82.4% (active).

**Q.** With C/C(=N/NC(N)=S)c1ccc(Nc2nc(SCC(C)C)nc(-c3ccc(F)cc3)c2C#N)cc1 as the compound, how does the growth read?
**A.** The growth was 26.5%.

**Q.** How did the growth turn out when CCCCN1C(=O)/C(=c2\sc3n(c2=O)C2C(NN=3)N(CC)C(=O)N2CC)c2cc(Cl)ccc21 (stereo unspecified) was run?
**A.** Its growth is 89.7%.

**Q.** Which growth does the source give for COc1cc(-c2nc3ccc(-c4nnc(SCC(=O)Nc5ccc(C(C)=O)cc5)o4)cc3[nH]2)cc(OC)c1OC here?
**A.** Its growth is 111%.

**Q.** Which growth does the source give for N#Cc1c(-c2ccc(Cl)cc2)nc(SCc2ccc(F)cc2)nc1N1CCNCC1 here?
**A.** Its growth is 78.7%.

**Q.** How did the growth turn out when Cn1cc(-c2cc(N)n3nc(-c4cn(C)c5ccc(Br)cc45)cc3n2)c2cc(Br)ccc21 was run?
**A.** The growth was 86.1%.

**Q.** How did the growth turn out when Cc1cc(C(=O)Nc2sc3c(c2C(N)=O)CCC(=O)C3)ccc1OCCN1CCCCC1 was run?
**A.** Its growth is 108%.

**Q.** How did the growth turn out when NS(=O)(=O)c1ccc(Nc2nc(SCC(=O)c3ccc(Cl)cc3)nc3ccccc23)cc1 was run?
**A.** The growth was 91.3%.

**Q.** CC(C)(C)Nc1nc2c(OCCc3ccccc3)cccn2c1-c1ccc(O)cc1 was tested. Which growth did it give?
**A.** Its growth is 65%.

**Q.** CCOc1ccc2nc(NC(=O)c3ccc(C(F)(F)F)cc3)sc2c1 was tested. Which growth did it give?
**A.** The growth was 107%.

**Q.** N#Cc1c(-c2ccc(Cl)cc2)nc(SCc2ccc([N+](=O)[O-])cc2)nc1N1CCNCC1 was tested. Which growth did it give?
**A.** Its growth is 26.9%.

**Q.** With Cc1cccc(/C=C/c2nn3c(-c4ccco4)nnc3s2)c1 as the compound, how does the growth read?
**A.** Its growth is 98.7%.

**Q.** For Cc1sc2c(c1C)c(=O)nc1c(-c3nc(-c4ccc(F)cc4)no3)n[nH]n12, which growth is on record?
**A.** Its growth is 112%.

**Q.** C[C@@H]1CN(c2ccc3ncc(C#Cc4cncc(C(=O)Nc5ccc(CN6CCN(C)CC6)c(C(F)(F)F)c5)c4)n3n2)C[C@H](C)O1 was tested. Which growth did it give?
**A.** The growth was -10.1% (active).

**Q.** Which growth does the source give for Nc1c(C(=O)Nc2ccc(Cl)cc2)sc2nc(-c3cnccn3)cc(-c3cccs3)c12 here?
**A.** Its growth is 61.3%.

**Q.** With O=c1[nH]c2ccccc2cc1CSc1ccccc1Nc1nccc(-c2ccc(C(F)(F)F)cc2)n1 as the compound, how does the growth read?
**A.** The growth was 48.7%.

**Q.** Cc1c(Nc2nnc(SCC(=O)Nc3sc4c(c3C#N)CCCC4)s2)c(=O)n(-c2ccccc2)n1C was tested. Which growth did it give?
**A.** Its growth is 108%.

**Q.** For CS(=O)(=O)c1ccc(-c2nc3ccccn3c2C=Nc2ccc(Cl)cc2)cc1, which growth is on record?
**A.** The growth was 88.2%.

**Q.** Which growth does the source give for N[C@@H](Cc1cn(-c2c3ccccc3nc3ccccc23)nn1)C(=O)O here?
**A.** Its growth is 101%.

**Q.** For CC(C)(C)Nc1nc2c(OCCc3ccccc3)cccn2c1-c1cccc(F)c1, which growth is on record?
**A.** Its growth is 19.2%.

**Q.** CCN1C(=S)N(c2ccccc2)C2NC(=O)N(/N=C/C=C/c3ccccc3OC)C21 (stereo unspecified) was tested. Which growth did it give?
**A.** The growth was 81.1%.

**Q.** How did the growth turn out when CCOC(=O)c1csc(NC(=O)CSc2nc3sc4c(c3c(=O)n2-c2ccc(Cl)cc2)CCCC4)n1 was run?
**A.** Its growth is 103%.

**Q.** How did the growth turn out when Cc1ccc(CNS(=O)(=O)/N=C2\NC(=O)NC2=C(Cl)Cl)cc1 was run?
**A.** The growth was 98.7%.

**Q.** For CO/N=C1\CCc2c(sc(NC(=O)c3cccc(C(F)(F)F)c3)c2C(N)=O)C1, which growth is on record?
**A.** Its growth is -45.4% (active).

**Q.** O=C(CSc1nc2sc3c(c2c(=O)n1-c1ccc(Cl)cc1)CCCC3)N/N=C/c1ccc(F)cc1 was tested. Which growth did it give?
**A.** The growth was 89.8%.

**Q.** For CN1CCN(Cc2ccc(NC(=O)c3cncc(C#Cc4cnc5[nH]ncc5c4)c3)cc2C(F)(F)F)CC1, which growth is on record?
**A.** Its growth is 54.5%.

**Q.** Which growth does the source give for CC(C)(C)Nc1nc2c(OCCc3ccccc3)cccn2c1-c1ccc(Cl)cc1 here?
**A.** Its growth is 18.2%.

**Q.** Which growth does the source give for N#Cc1c(-c2ccc(Cl)cc2)nc(SCc2ccccc2)nc1N1CCNCC1 here?
**A.** Its growth is 85.2%.

**Q.** How did the growth turn out when COc1ccc(/C=C/C(=O)c2ccc(NC(=O)CSc3nnc(-c4ccc5nc(-c6ccc(Cl)cc6)[nH]c5c4)o3)cc2)cc1 was run?
**A.** Its growth is 103%.

**Q.** CC(=O)Nc1cc(F)cc(-c2ccc3[nH]cc(-c4ccccc4)c3n2)c1 was tested. Which growth did it give?
**A.** The growth was 42.4%.

**Q.** C=CCSc1ccc2c(c1)C(N1CCNCC1)=Nc1ccccc1O2 was tested. Which growth did it give?
**A.** The growth was 83.1% [8.25 µM].

**Q.** Which growth does the source give for Fc1ccc(-c2nc(C(Cl)Cl)nc3cc(-c4ccccc4)nn23)cc1 here?
**A.** The growth was -18.6% (active).

**Q.** How did the growth turn out when COc1ccc(NC2=C(Cl)C(=O)C(C)=C(C)C2=O)cc1OC was run?
**A.** The growth was 22%.

**Q.** For O=C1[C@H]2Cc3c([nH]c4ccccc34)[C@@H](c3ccc(Br)cc3)N2C(=O)CN1C1CCN(Cc2ccccc2)CC1, which growth is on record?
**A.** Its growth is 48.3%.

**Q.** Which growth does the source give for Cn1c(SCC(=O)c2cccs2)nc2ccccc2c1=O here?
**A.** Its growth is 92.9%.

**Q.** C/C(=C(/c1ccc(Cl)cc1)c1ccc(OCCN)cc1)c1ccc(C)cc1 was tested. Which growth did it give?
**A.** Its growth is 97%.

The compounds below were run on SK-OV-3 ovarian in the same assay as above. Conditions: 10 µM unless noted.

**Q.** For O=c1[nH]c2ccc(Cl)cc2cc1CSc1ccccc1Nc1nccc(-c2ccc(Cl)cc2)n1, which growth is on record?
**A.** Its growth is 122%.

**Q.** With CC(C)(C)OC(=O)N1C(=O)c2c(c3c4ccccc4[nH]c3c3ccc4ccccc4c23)C1=O as the compound, how does the growth read?
**A.** Its growth is 45.7%.

**Q.** How did the growth turn out when CNC(=O)c1cc(-c2ccc(NC(=O)Nc3ccc(N4CCN(C)CC4)c(C(F)(F)F)c3)cc2)nc2cccnc12 was run?
**A.** Its growth is 59.7%.

**Q.** C/C(=N/NC(N)=S)c1ccc(Nc2nc(SCC(C)C)nc(-c3ccc(F)cc3)c2C#N)cc1 was tested. Which growth did it give?
**A.** Its growth is 28.9%.

**Q.** COc1cc(-c2nc3ccc(-c4nnc(SCC(=O)Nc5ccc(C(C)=O)cc5)o4)cc3[nH]2)cc(OC)c1OC was tested. Which growth did it give?
**A.** Its growth is 112%.

**Q.** How did the growth turn out when N#Cc1c(-c2ccc(Cl)cc2)nc(SCc2ccc(F)cc2)nc1N1CCNCC1 was run?
**A.** The growth was 117%.

**Q.** With NS(=O)(=O)c1ccc(Nc2nc(SCC(=O)c3ccc(Cl)cc3)nc3ccccc23)cc1 as the compound, how does the growth read?
**A.** Its growth is 110%.

**Q.** CC(C)(C)Nc1nc2c(OCCc3ccccc3)cccn2c1-c1ccc(O)cc1 was tested. Which growth did it give?
**A.** Its growth is 110%.

**Q.** How did the growth turn out when N#Cc1c(-c2ccc(Cl)cc2)nc(SCc2ccc([N+](=O)[O-])cc2)nc1N1CCNCC1 was run?
**A.** The growth was 111%.

**Q.** How did the growth turn out when Cc1cccc(/C=C/c2nn3c(-c4ccco4)nnc3s2)c1 was run?
**A.** The growth was 114%.

**Q.** Cc1sc2c(c1C)c(=O)nc1c(-c3nc(-c4ccc(F)cc4)no3)n[nH]n12 was tested. Which growth did it give?
**A.** The growth was 101%.

**Q.** For C[C@@H]1CN(c2ccc3ncc(C#Cc4cncc(C(=O)Nc5ccc(CN6CCN(C)CC6)c(C(F)(F)F)c5)c4)n3n2)C[C@H](C)O1, which growth is on record?
**A.** The growth was -76.5% (active).

**Q.** Which growth does the source give for Nc1c(C(=O)Nc2ccc(Cl)cc2)sc2nc(-c3cnccn3)cc(-c3cccs3)c12 here?
**A.** Its growth is 74.1%.

**Q.** Which growth does the source give for O=c1[nH]c2ccccc2cc1CSc1ccccc1Nc1nccc(-c2ccc(C(F)(F)F)cc2)n1 here?
**A.** The growth was 117%.

**Q.** With Cc1c(Nc2nnc(SCC(=O)Nc3sc4c(c3C#N)CCCC4)s2)c(=O)n(-c2ccccc2)n1C as the compound, how does the growth read?
**A.** Its growth is 120%.

**Q.** CS(=O)(=O)c1ccc(-c2nc3ccccn3c2C=Nc2ccc(Cl)cc2)cc1 was tested. Which growth did it give?
**A.** Its growth is 96.9%.

**Q.** For N[C@@H](Cc1cn(-c2c3ccccc3nc3ccccc23)nn1)C(=O)O, which growth is on record?
**A.** The growth was 87.7%.

**Q.** How did the growth turn out when CC(C)(C)Nc1nc2c(OCCc3ccccc3)cccn2c1-c1cccc(F)c1 was run?
**A.** The growth was -17% (active).

**Q.** With CCN1C(=S)N(c2ccccc2)C2NC(=O)N(/N=C/C=C/c3ccccc3OC)C21 (stereo unspecified) as the compound, how does the growth read?
**A.** Its growth is 115%.

**Q.** For CCOC(=O)c1csc(NC(=O)CSc2nc3sc4c(c3c(=O)n2-c2ccc(Cl)cc2)CCCC4)n1, which growth is on record?
**A.** Its growth is 135%.

**Q.** How did the growth turn out when O=C(CSc1nc2sc3c(c2c(=O)n1-c1ccc(Cl)cc1)CCCC3)N/N=C/c1ccc(F)cc1 was run?
**A.** Its growth is 116%.

**Q.** CC(C)(C)Nc1nc2c(OCCc3ccccc3)cccn2c1-c1ccc(Cl)cc1 was tested. Which growth did it give?
**A.** The growth was 42.2%.

**Q.** With N#Cc1c(-c2ccc(Cl)cc2)nc(SCc2ccccc2)nc1N1CCNCC1 as the compound, how does the growth read?
**A.** The growth was 113%.

**Q.** How did the growth turn out when COc1ccc(/C=C/C(=O)c2ccc(NC(=O)CSc3nnc(-c4ccc5nc(-c6ccc(Cl)cc6)[nH]c5c4)o3)cc2)cc1 was run?
**A.** Its growth is 106%.

**Q.** With CC(=O)Nc1cc(F)cc(-c2ccc3[nH]cc(-c4ccccc4)c3n2)c1 as the compound, how does the growth read?
**A.** Its growth is 13.6%.

**Q.** For C=CCSc1ccc2c(c1)C(N1CCNCC1)=Nc1ccccc1O2, which growth is on record?
**A.** Its growth is 88.2% [8.25 µM].

**Q.** For Fc1ccc(-c2nc(C(Cl)Cl)nc3cc(-c4ccccc4)nn23)cc1, which growth is on record?
**A.** The growth was -28.9% (active).

**Q.** How did the growth turn out when C/C(=C(/c1ccc(Cl)cc1)c1ccc(OCCN)cc1)c1ccc(C)cc1 was run?
**A.** Its growth is 120%.
